The results in this text go back to paper PMC4336329 (PLoS ONE, 2015).

SMILES strings stand for the structures. Screen size: about 310,000 compounds; about 14,000 (4.5%) showed an effect of 50% or more. The effect is printed as a negative number. This excerpt belongs to a sample that is enriched for strong results.
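Also: peak tail current of the secondary pulse compared with the same well before compound.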

human ether-à-go-go-related gene (hERG) potassium channel, sequence (Q12809 whole entry, looked up): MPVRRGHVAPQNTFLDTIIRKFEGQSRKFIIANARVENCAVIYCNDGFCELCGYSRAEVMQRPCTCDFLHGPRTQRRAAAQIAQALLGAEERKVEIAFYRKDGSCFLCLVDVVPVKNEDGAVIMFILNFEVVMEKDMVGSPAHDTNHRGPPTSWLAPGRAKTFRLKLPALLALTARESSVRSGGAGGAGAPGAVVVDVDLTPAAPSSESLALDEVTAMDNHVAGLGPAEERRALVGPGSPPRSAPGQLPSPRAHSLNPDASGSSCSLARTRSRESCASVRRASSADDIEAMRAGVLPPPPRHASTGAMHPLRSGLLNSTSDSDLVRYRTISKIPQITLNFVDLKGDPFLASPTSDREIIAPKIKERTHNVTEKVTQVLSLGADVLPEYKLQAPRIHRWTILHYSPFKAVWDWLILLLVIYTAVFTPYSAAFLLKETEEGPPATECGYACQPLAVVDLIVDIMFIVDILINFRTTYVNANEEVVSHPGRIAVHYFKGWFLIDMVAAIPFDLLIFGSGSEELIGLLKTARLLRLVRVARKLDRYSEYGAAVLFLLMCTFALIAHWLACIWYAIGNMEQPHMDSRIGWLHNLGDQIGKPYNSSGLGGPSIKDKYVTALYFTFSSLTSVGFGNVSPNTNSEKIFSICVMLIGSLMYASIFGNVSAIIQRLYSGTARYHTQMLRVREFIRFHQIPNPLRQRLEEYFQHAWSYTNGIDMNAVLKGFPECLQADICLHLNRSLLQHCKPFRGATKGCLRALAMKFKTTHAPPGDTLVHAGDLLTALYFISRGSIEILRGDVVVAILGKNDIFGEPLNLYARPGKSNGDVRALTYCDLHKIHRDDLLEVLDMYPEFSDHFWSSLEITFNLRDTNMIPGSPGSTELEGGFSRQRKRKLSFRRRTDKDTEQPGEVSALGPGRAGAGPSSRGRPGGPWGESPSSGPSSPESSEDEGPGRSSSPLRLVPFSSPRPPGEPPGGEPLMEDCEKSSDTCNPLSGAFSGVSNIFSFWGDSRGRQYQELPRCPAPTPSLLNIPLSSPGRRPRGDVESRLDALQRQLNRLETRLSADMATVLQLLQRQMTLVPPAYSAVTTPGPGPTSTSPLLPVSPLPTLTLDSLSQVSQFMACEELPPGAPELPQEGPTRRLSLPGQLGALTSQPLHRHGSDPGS

The assay concerns the target human ether-à-go-go-related gene (hERG) potassium channel (human, UniProt Q12809). Description: primary screen, population patch clamp on CHO cells stably expressing hERG; higher = less effect of the substance.
Take `CCC1CCCCN1CCCNC(=O)c1ccc2c(c1)NC(=O)CS2` (stereo not shown): the “hERG current change (%, negative = inhibition) at 10uM” value is recorded as 4.27%.
In the case of `CCCn1c(SCC(=O)Nc2ccccc2N2CCCCC2)nc2c1c(=O)n(C)c(=O)n2C`, the “hERG current change (%, negative = inhibition) at 10uM” value is recorded as -29.9%.
With `Cc1cccc(C(=O)NCC(=O)N2CCN(S(=O)(=O)/C=C/c3ccccc3)CC2)c1`, the “hERG current change (%, negative = inhibition) at 10uM” value is -18.5%.
As to `CCN(CC)C(=O)CC(c1ccc(OC)cc1)c1c(O)cc(OC)cc1OC` (stereo not shown), the “hERG current change (%, negative = inhibition) at 10uM” value is recorded as -1.57%.
Consider `Cc1csc(NC(=O)c2cccs2)n1`, for which the “hERG current change (%, negative = inhibition) at 10uM” value is -1.76%.
For the compound `O=C(Oc1ccc(F)cc1)c1cccnc1`, the “hERG current change (%, negative = inhibition) at 10uM” value is given as 17.1%.
`COC(=O)c1cc(CSc2nnc(NC3CCCCC3)s2)oc1C`: the “hERG current change (%, negative = inhibition) at 10uM” value is -10.1%.
Take `Cc1onc(-c2c(F)cccc2Cl)c1C(=O)N1CCc2ccccc2C1`: the “hERG current change (%, negative = inhibition) at 10uM” value is listed as -15.7%.
As for `Cc1ccc(S(=O)(=O)Nc2ccc3c(c2)nc(CCN2CCCCC2)n3C)cc1`, the “hERG current change (%, negative = inhibition) at 10uM” value is reported as -63.6%.
Consider `COC(=O)c1nc2n(n1)C(c1ccc([N+](=O)[O-])cc1)C(C(=O)Nc1ccc(Cl)cc1)=C(C)N2` (stereo not shown), for which the “hERG current change (%, negative = inhibition) at 10uM” value is recorded as 13.5%.
As for `CCN(CC1CCCO1)C(=O)c1cc(COc2ccccc2SC)on1` (stereo not shown), the “hERG current change (%, negative = inhibition) at 10uM” value is given as -85.6%.
Regarding `Cc1[nH]c2ccccc2c1C(=O)NS(=O)(=O)Nc1ccccc1`, the “hERG current change (%, negative = inhibition) at 10uM” value came out at 9.15%.
Under `COc1ccc(C(CNC(=O)CSc2ccccc2F)N2CCOCC2)cc1` (stereo not shown) stands 10.7%.
In the case of `CCOC(=O)c1nn(-c2ccccc2)c(=O)c(C#N)c1C`, the “hERG current change (%, negative = inhibition) at 10uM” value is 13.5%.
On to `O=C(CSc1nnc(-c2ccco2)n1-c1ccccc1)NCc1ccc2c(c1)OCO2`, for which the “hERG current change (%, negative = inhibition) at 10uM” value was -73.4%.
In the case of `COc1ccc(NC(=S)N2CCCN(Cc3cc(C)ccc3C)C2)cc1`, the “hERG current change (%, negative = inhibition) at 10uM” value stood at -12.7%.
Consider `NC1=C([N+](=O)[O-])C(c2ccc3c(c2)OCO3)C2=C(CCCC2=O)O1` (stereo not shown), for which the “hERG current change (%, negative = inhibition) at 10uM” value is on record as 10.8%.
Regarding `O=S(=O)(c1cccs1)N1CCN(c2ccnc3cc(Cl)ccc23)CC1`, the “hERG current change (%, negative = inhibition) at 10uM” value was -68.4%.
Turning to `Cc1cc(C)cc(C(=O)NC(CC(N)=O)c2ccc(NCCN3CCCC3)c([N+](=O)[O-])c2)c1` (stereo not shown), the “hERG current change (%, negative = inhibition) at 10uM” value turned out to be 10.5%.
Consider `CC(C)(C)c1cc(CN2CCCC(O)C2)c(O)c(C(C)(C)C)c1` (stereo not shown), for which the “hERG current change (%, negative = inhibition) at 10uM” value came out at -13.9%.
With `COc1cc(C(=O)NCC(c2cccs2)N2CCOCC2)cc(OC)c1OC` (stereo not shown) the figure was 11.5%; with `COc1cccc(C(=O)N2CCN(Cc3ccc(OC)cc3OC)CC2)c1.O=C(O)C(=O)O`, -38.9%; with `CC(NCC1(N2CCOCC2)CCCCC1)C(=O)Nc1ccc(Cl)cc1Cl.O=C(O)C(=O)O` (stereo not shown), -74.6%.
With `O=C(c1ccco1)N1CCN(c2ncnc3scc(-c4ccc(F)cc4)c23)CC1` the figure was -70.2%.
Regarding `Cc1sc2nc(SCC(=O)NCc3ccco3)n(-c3ccccc3)c(=O)c2c1C`, the “hERG current change (%, negative = inhibition) at 10uM” value is given as 8.63%.
Regarding `CCN(CC)c1ccc(NC(=O)CN2CCN(CC(=O)Nc3ccccc3OC)CC2)cc1`, the “hERG current change (%, negative = inhibition) at 10uM” value turned out to be -26.9%.
Under `COc1cc(C(CCN2CCCCC2)c2c(OC)cc(OC)c3c(-c4ccccc4)cc(=O)oc23)cc(OC)c1OC` (stereo not shown) stands -67%; under `CC(=O)Nc1ccccc1OC(=O)N(C)C`, 2.41%; under `O=C(Cc1csc(NC(=O)Nc2cccc(Cl)c2)n1)NCc1cccnc1`, -53.8%.
On to `COc1ccc(NC(=O)CSc2nc3ccccc3c(=O)n2CCCC(=O)NCC2CCCO2)c(OC)c1` (stereo not shown), for which the “hERG current change (%, negative = inhibition) at 10uM” value came to -33.8%.
In the case of `COc1cc(CC(=O)NCC2CCCCC2)cc(OC)c1OC`, the “hERG current change (%, negative = inhibition) at 10uM” value amounted to 19.6%.
On to `CN(C)N1C(=O)CC(N2CCCCC2)C1=O` (stereo not shown), for which the “hERG current change (%, negative = inhibition) at 10uM” value came to 6.08%.
With `CC1CCN(S(=O)(=O)c2ccc(NC(=O)CSc3ncccc3C(=O)O)cc2)CC1` the figure was 7.31%; with `CCN1CCN(c2ccc(S(=O)(=O)N3CCCCC3)cc2NC(=O)Cc2c(Cl)cccc2Cl)CC1`, -38.6%.
Regarding `COc1ccc(Oc2nccc(OC)c2C#N)cc1`, the “hERG current change (%, negative = inhibition) at 10uM” value amounted to -0.188%.
Turning to `Cc1noc(C)c1C(=O)OC(C)C(=O)N1CCc2ccccc21` (stereo not shown), the “hERG current change (%, negative = inhibition) at 10uM” value is recorded as 4.27%.
With `Cc1ccc(C(=O)N/C(=C/c2ccco2)C(=O)N2CCOCC2)cc1`, the “hERG current change (%, negative = inhibition) at 10uM” value is given as -12.7%.
Under `CCOC(=O)C1CCN(C(=O)/C=C/c2ccccc2)CC1` stands -16.8%; under `CN(C)C(=O)CSc1nc2ccccc2c(=O)[nH]1`, 22%.
`CCOC(=O)C1CCCN(Cc2nc(N)nc(Nc3ccc(Cl)cc3)n2)C1` (stereo not shown): the “hERG current change (%, negative = inhibition) at 10uM” value is given as -79%.
As to `CCOC(=O)c1ccccc1NC(=O)c1c(O)[nH]c(=S)[nH]c1=O`, the “hERG current change (%, negative = inhibition) at 10uM” value is given as 15.6%.
Under `CCOc1ccccc1CNC(=O)C1CCCN(c2nnc(C)c3c(C)n(-c4ccccc4)nc23)C1` (stereo not shown) stands 4.08%; under `O=S1(=O)NC(=NCc2ccco2)c2ccccc21`, 2.66%.
`CNC(=S)N(Cc1cc2cc(C)cc(C)c2[nH]c1=O)C1CCCC1`: the “hERG current change (%, negative = inhibition) at 10uM” value is listed as -3.94%.
In the case of `COc1ccc2oc(=O)cc(CN3CCOCC3)c2c1`, the “hERG current change (%, negative = inhibition) at 10uM” value is 18.3%.
In the case of `COc1ccc(CC(=O)N2CCC(n3nccc3NC(=O)C3CC3)CC2)cc1`, the “hERG current change (%, negative = inhibition) at 10uM” value turned out to be 13.7%.
On to `CCN(C(=O)COc1ccc(C(=O)c2ccccc2)cc1)c1ccccc1`, for which the “hERG current change (%, negative = inhibition) at 10uM” value turned out to be -18.9%.
With `Cc1ccc(C(=O)Nc2cccc(O)c2)cc1S(=O)(=O)N1CCCCCC1`, the “hERG current change (%, negative = inhibition) at 10uM” value worked out at 11.2%.
As to `CN1/C(=C/c2cccc[n+]2CCO)Sc2ccccc21.[I-]`, the “hERG current change (%, negative = inhibition) at 10uM” value is 12.4%.
On to `O=C(COC(=O)c1ccc(O)cc1)NC1CCCCCC1`, for which the “hERG current change (%, negative = inhibition) at 10uM” value is 7.22%.
With `O=[N+]([O-])c1ccc(-c2cn(-c3ccccc3F)c(=S)[nH]2)cc1`, the “hERG current change (%, negative = inhibition) at 10uM” value was -3.28%.
`Cc1ccc2cc(C)c3nnc(SCC(=O)NCc4ccco4)n3c2c1`: the “hERG current change (%, negative = inhibition) at 10uM” value was -25.5%.
Consider `COc1ccc(C(=O)Cn2c(C(=O)/C=C/c3ccccc3)nc3ccccc32)cc1`, for which the “hERG current change (%, negative = inhibition) at 10uM” value is given as -16.4%.
Turning to `COc1ccccc1CCNC(=O)CN1C(=O)c2ccccc2S1(=O)=O`, the “hERG current change (%, negative = inhibition) at 10uM” value was determined as 2.11%.
On to `CCc1ccc2c(CN3CCN(Cc4ccccc4)CC3)cc(=O)oc2c1`, for which the “hERG current change (%, negative = inhibition) at 10uM” value is -79.7%.
For `O=C(NCCOc1ccccc1)c1cc(C(=O)NCCOc2ccccc2)cc([N+](=O)[O-])c1`, the “hERG current change (%, negative = inhibition) at 10uM” value is recorded as -15.2%.
In the case of `CC(C)(C)c1ccc(CCC(CC(=O)O)CC(=O)O)cc1`, the “hERG current change (%, negative = inhibition) at 10uM” value was -11.9%.
Under `Cc1nnc(N2CCC(C(=O)NC3CCC(C)CC3)CC2)c2nn(-c3ccc(Cl)cc3)c(C)c12` (stereo not shown) stands 18.8%; under `Cc1cc(C)nc(Nc2ccc(N3CCOCC3)cc2)n1`, -5.99%.
On to `CS(=O)(=O)c1nc(S(=O)(=O)c2ccc(Cl)cc2)c(N2CCC(C(N)=O)CC2)s1`, for which the “hERG current change (%, negative = inhibition) at 10uM” value was -61.8%.
`CCNC(=O)COC(=O)C1CCC(=O)N(c2ccc(OC)cc2)C1c1ccc(OC)cc1` (stereo not shown): the “hERG current change (%, negative = inhibition) at 10uM” value is given as -32.2%.
In the case of `COc1ccc(NC(=O)N2CCC(n3nnc4cc(C)ccc43)CC2)cc1`, the “hERG current change (%, negative = inhibition) at 10uM” value was -11.3%.
Turning to `O=C(N[C@H]1CC1c1ccccc1)c1ccc([N+](=O)[O-])cc1` (stereo partly shown), the “hERG current change (%, negative = inhibition) at 10uM” value is listed as -6.56%.
With `Cc1cccc(C(=O)Nc2c(C(=O)N3CCN(C)CC3)cnn2-c2ccccc2)c1` the figure was -15.9%.
